Test in all cases: NCI-60 one-dose screen, 48 h (100 = growth as untreated, 0 = no growth, -100 = all killed)
What all share (settings): 10 µM

Assay [1] has as its system DU-145 prostate.
Assay [2] concerns K-562 leukemia.
The subject of assay [3] is MALME-3M melanoma.
Assay [4] concerns MDA-MB-231 breast.
The test system of assay [5] is RXF 393 renal.
Assay [6] relates to SF-268 CNS.
The test system of assay [7] is SF-295 CNS.
For assay [8], the system named is SF-539 CNS.
Assay [9] relates to UACC-257 melanoma.
Assay [10] has as its system M14 melanoma.
The test system of assay [11] is HCT-15 colon.
Assay [12] concerns HT29 colon.
In assay [13] the test system is SNB-75 CNS.
For assay [14], the system named is SNB-19 CNS.
Assay [15] concerns U251 CNS.
In assay [16] the test system is PC-3 prostate.
Assay [17] concerns SK-MEL-5 melanoma.
In assay [18] the test system is UACC-62 melanoma.
The test system of assay [19] is LOX IMVI melanoma.
Assay [20] has as its system SK-MEL-28 melanoma.

About 83,000 compounds went through this panel and 20% of them were active in at least one assay; those are over-represented in the sample as a whole.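 In brief: 96-well plates, 48 h treatment, single concentration, percent growth endpoint.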 Values without a mark were called inactive. Activity calls are given as the source filed them. How the source made its calls: active means growth percent below 10; inactive means the rest.

This note sets out measurements from PubChem BioAssay (NCI).

In the case of `C=CCN1C(=O)/C(=C\c2ccc3c(c2)CCC3)SC1=S`, the growth in assay [1] was 106%; in [2], 103%; in assay [3], 93.7%; in [4] it was 98.8%; in assay [5], 101%; in assay [6], 102%. The growth is 95.2% in [7]; 95.5% in [8]; 110% in assay [9]; 101% in assay [10]; 98.8% in assay [11]; 97.4% in [12]. Also, the growth is 99.9% in assay [13]; 94.2% in [14]; 100% in assay [15]; 107% in [16]; 99.6% in assay [17]; 99.2% in assay [18]. In addition, the growth in assay [19] is 98.5%; in assay [20], 113%.
Regarding `CNC(=O)c1cc(Oc2ccc(NC(=O)Nc3ccc(Cl)c(C(C)(C)C)c3)c(F)c2)ccn1`, the growth is 60.8% in assay [1]; 19% in assay [2]; 0.423% (active) in assay [3]; 48.4% in [4]; 90% in assay [5]; 59.1% in assay [6]. The growth in assay [7] is 24.5%; in assay [8], 46.6%; in [9], 20.7%; in assay [10], 22.4%; in assay [11], 38.9%; in assay [12], 25.9%. Moreover, the growth in assay [13] was 104%; in [14] it was 60%; in [15] it was 52%; in assay [16], 37.7%; in assay [17], -23.2% (active); in [18], 16%. Besides, the growth is 16.6% in assay [19] and 34.8% in assay [20].
For `CCCCCCCCCCCCCCCCCBr`, the growth in assay [1] was 113%; in assay [2], 97.4%; in [3], 108%; in [4] it was 112%; in assay [5], 109%; in [6] it was 109%. The growth is 97% in assay [7]; 99.5% in assay [8]; 102% in assay [9]; 109% in [10]; 102% in assay [11]; 97.5% in assay [12]. Besides, the growth in assay [13] is 84.3%; in assay [14] it was 95.9%; in assay [15] it was 103%; in assay [16], 92.6%; in assay [17], 98.9%; in [18] it was 104%. Further, the growth in assay [19] is 101%; in assay [20] it was 108%.
For the compound `COc1ccc(C2C=C(c3ccc(OC)c(OC)c3)N=C3SC=CN32)c(Br)c1` (stereo not given), the growth was 82.7% in assay [1]; 8.77% (active) in [2]; 88.7% in assay [3]; 78% in assay [4]; 98.5% in assay [5]; 90.4% in assay [6]. The growth in assay [7] is 74.9%; in assay [8], 87.1%; in assay [9], 97.3%; in assay [10], 55.9%; in assay [11] it was 41.9%; in assay [12], 33.7%. For the same compound, the growth in assay [13] was 85.5%; in assay [14] it was 73%; in [15], 43.7%; in assay [16], 48.9%; in assay [17], 63.6%; in assay [18] it was 68.9%. Moreover, the growth is 23.3% in assay [19] and 89.8% in assay [20].
On to `CC(C)(C)c1ccc(OCCCCCCN2CCNCC2)cc1`, for which the growth in assay [1] is 86.2%; in assay [2], 0.864% (active); in assay [3] it was 60.6%; in assay [4], 36.4%; in assay [5] it was 46.2%; in assay [6] it was 78.2%. The growth in assay [7] is 57.7%; in [8], 68.9%; in assay [9], 93.6%; in [10], 22.6%; in assay [11] it was 6.25% (active); in [12], 25%. In addition, the growth is 53.7% in [13]; 66.2% in [14]; 30.7% in [15]; 39.6% in assay [16]; 50.4% in assay [17]; -32.2% (active) in assay [18]. Moreover, the growth in assay [19] was -16.7% (active); in assay [20] it was 59.1%.
`Cn1c([N+](=O)[O-])cnc1/C=C1\Oc2ccc(Br)cc2C1=O`: the growth in assay [1] is -57.9% (active); in assay [2], -0.493% (active); in assay [3], -53.4% (active); in assay [4], -14.8% (active); in [5], -59% (active); in [6], -16.9% (active). The growth in assay [7] is 11.2%; in [8], -59.5% (active); in assay [9], -38.5% (active); in [10], -35% (active); in [11] it was -40.8% (active); in [12], -31.4% (active). Moreover, the growth was 8.51% (active) in assay [13]; 1.52% (active) in assay [14]; -29.6% (active) in assay [15]; -24.7% (active) in [16]; -89.2% (active) in assay [17]; -73.7% (active) in assay [18]. For the same compound, the growth in [19] was -52.3% (active); in assay [20] it was -13.7% (active).
`CN(C)CCCN(Cc1ccccc1O)C(=S)Nc1ccc(Cl)cc1`: the growth was 121% in assay [1]; 97.5% in [2]; 101% in assay [3]; 97% in assay [4]; 93.4% in assay [5]; 102% in assay [6]. The growth was 94.7% in assay [7]; 104% in assay [8]; 101% in assay [9]; 108% in assay [10]; 93% in [11]; 106% in assay [12]. Also, the growth is 79.5% in assay [13]; 94.7% in assay [14]; 101% in assay [15]; 93.8% in assay [16]; 91.3% in [17]; 108% in assay [18]. Moreover, the growth is 98.4% in assay [19] and 109% in [20].
